According to PubChem BioAssay (NCATS):
Results filed as inconclusive are left out. Active and inactive are the calls of the source. Unless noted, the call rests on the fitted dose curve; in most records, active means well fitted inhibition curve with a large enough effect; inconclusive means small, poorly fitted or top-dose-only effect; inactive means flat fitted curve, though single readings scatter.

How the values were obtained:
[1] = target: Glutathione peroxidase 1 (Homo sapiens) (UniProt P07203); assay: Primary qHTS Assay for Inhibitors of Recombinant Selenoprotein Glutathione Peroxidase 1 (GPX1) (AID 1845191); further: nearly all actives have a fitted effect of over 65% in size; on activity, negative = inhibition: on the % scale 0 is the no-effect control and ±100 the full control effect
Chain of Glutathione peroxidase 1 (Homo sapiens) (P07203 whole entry, looked up): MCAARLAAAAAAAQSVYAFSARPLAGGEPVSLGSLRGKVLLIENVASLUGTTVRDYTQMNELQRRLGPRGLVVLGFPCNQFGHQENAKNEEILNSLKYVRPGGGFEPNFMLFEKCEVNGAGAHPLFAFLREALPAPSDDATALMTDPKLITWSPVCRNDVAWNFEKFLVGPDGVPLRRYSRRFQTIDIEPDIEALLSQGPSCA
Method in brief: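 GR-coupled assay: compounds preincubated 30 min at room temperature with GPX1, then reaction started with CHP; final 10 nM GPX1, 1 mM GSH, 0.5 mM CHP, 0.5 mM NADPH, 100 nM GR, 0.01% BSA, pH 7.5 Tris buffer. NADPH fluorescence (340/450 nm) read at 0 and 15 min.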

[2] = target: Phospholipid hydroperoxide glutathione peroxidase GPX4 (Homo sapiens) (UniProt P36969); assay: Primary qHTS Assay for Inhibitors of Recombinant Selenoprotein Glutathione Peroxidase 4 (GPX4) (AID 1845192); further: nearly all actives have a fitted effect of over 65% in size
Chain of Phospholipid hydroperoxide glutathione peroxidase GPX4 (Homo sapiens) (P36969 whole entry, looked up): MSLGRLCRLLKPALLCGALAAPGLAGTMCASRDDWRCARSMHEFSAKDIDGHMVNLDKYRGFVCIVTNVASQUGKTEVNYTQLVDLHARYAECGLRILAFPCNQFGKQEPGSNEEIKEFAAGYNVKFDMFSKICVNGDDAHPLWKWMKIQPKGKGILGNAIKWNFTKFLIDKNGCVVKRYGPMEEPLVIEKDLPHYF
Method in brief: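 GR-coupled assay: recombinant GPX4 preincubated 30 min with compound at room temperature; final 200 nM GPX4, 1 mM GSH, 0.5 mM cumene hydroperoxide, 0.5 mM NADPH, 100 nM GR, 0.01% BSA, pH 7.5 Tris. NADPH fluorescence (340/450 nm) read at 0 and 15 min.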

[3] = qHTS profiling for inhibitors of Plasmodium falciparum proliferation (AID 504749);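 further: 0% = DMSO vehicle and full inhibition = artemisinin control; nearly all actives have a fitted effect of over 60% in size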; conditions: P. falciparum in erythrocytes, SYBR Green DNA, 72 h
Method in brief: (§1)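 Readout was DNA-dye fluorescence from lysed cultures, ex 485/em 535 nm. Parasitized red cells had grown 72 h with compound; data scaled between 0.29 uM artemisinin and DMSO wells and corrected using vehicle-only plates.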

3D7 = assay: as above; conditions: P. falciparum in erythrocytes, SYBR Green DNA, 72 h; series mostly up to 28.7 µM
Method in brief: as §1

7G8 = assay: as above; conditions: P. falciparum in erythrocytes, SYBR Green DNA, 72 h; series mostly up to 28.7 µM
Method in brief: as §1

AA1029 = assay: as above; conditions: P. falciparum in erythrocytes, SYBR Green DNA, 72 h; series mostly up to 28.7 µM
Method in brief: as §1

[4] = qHTS drug screen for cell cycle checkpoint inhibitors in PARPi-resistant BRCA-mutant ovarian cancer cell lines. (AID 1963452; calls by dose curve); conditions: PEO1/OlaR viability, CellTiter-Glo luminescence, 96 h, stronger effect = lower value
Method in brief: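 PEO1, PEO4 and PEO1/OlaR ovarian cancer cells, 600 per well, exposed 96 h at 37C to a dilution series. Viability read by CellTiter-Glo luminescence, normalized to DMSO and empty wells; activity summarized as Z-AUC.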

[5] = at 28.7 µM (top of the series), parasite line A
[6] = at 28.7 µM (top of the series), parasite line B
[7] = measured here: PEO1 parental Z-AUC

CC1CCN(CCCC(=O)c2ccc(F)cc2)CC1
inactive: Potency [1] | Potency [2] | activity, negative = inhibition [3, 5] 12.5% | activity, negative = inhibition [3, 6] 9.34% | Potency (3D7) | Potency (7G8) | Potency (AA1029)

CC(C)c1cc2c(cc1S(=O)(=O)O)[C@@]1(C)CCC[C@@](C)(C(=O)O)[C@@H]1CC2
inactive: Potency [1] | Potency [2] | activity, negative = inhibition [3, 5] 12.2% | activity, negative = inhibition [3, 6] -0.445% | Potency (3D7) | Potency (7G8) | Potency (AA1029)

O=C(Cn1ccnc1[N+](=O)[O-])NCc1ccccc1
inactive: Potency [1] | Potency [2] | activity, negative = inhibition [3, 5] 12.6% | activity, negative = inhibition [3, 6] 10.2% | Potency (3D7) | Potency (7G8) | Potency (AA1029)

O=c1[nH]c(=O)n([C@H]2C[C@H](O)[C@@H](CO)O2)cc1I
0.705: Z-AUC [4, 7]
inactive: Potency [1] | Potency [2] | Z-AUC [4] 1.59
0.916: Z-AUC ([4]; measured here: PEO4 Z-AUC)

CCOC(=O)[C@H](CCc1ccccc1)N[C@@H](C)C(=O)N1CCC[C@H]1C(=O)O
0.764: Z-AUC [4, 7]
inactive: Potency [1] | Potency [2] | Z-AUC [4] 0.643 | activity, negative = inhibition [3, 5] 7.69% | Potency (3D7) | Potency (7G8)
0.867: Z-AUC ([4]; measured here: PEO4 Z-AUC)

COc1ccc(-c2cc(=O)c3c(O)cc(O[C@@H]4O[C@H](CO[C@@H]5O[C@@H](C)[C@H](O)[C@@H](O)[C@H]5O)[C@@H](O)[C@H](O)[C@H]4O)cc3o2)cc1O
0.98: Z-AUC ([4]; measured here: PEO4 Z-AUC)
inactive: Potency [1] | Potency [2] | Z-AUC [4] 1.88
1.52: Z-AUC [4, 7]

O=S1(=O)OC(c2ccc(O)cc2)(c2ccc(O)cc2)c2ccccc21
inactive: Potency [1] | Potency [2] | activity, negative = inhibition [3, 5] -0.266% | activity, negative = inhibition [3, 6] 7% | Potency (3D7) | Potency (7G8) | Potency (AA1029)

Cc1cccc(C)c1NC(=O)CC12CCCN1CCC2
inactive: Potency [1] | Potency [2] | activity, negative = inhibition [3, 5] 2.82% | activity, negative = inhibition [3, 6] 0.226% | Potency (3D7) | Potency (7G8) | Potency (AA1029)

CC(C)C[C@@H](N)C(=O)O
inactive: Potency [1] | Potency [2] | activity, negative = inhibition [3, 5] 7.68% | activity, negative = inhibition [3, 6] 22.5% | Potency (3D7) | Potency (7G8) | Potency (AA1029)

NS(=O)(=O)c1cc(-c2nn[nH]n2)c(NCc2cccs2)cc1Cl
inactive: Potency [1] | Potency [2] | activity, negative = inhibition [3, 5] 0.998% | activity, negative = inhibition [3, 6] 13.7% | Potency (3D7) | Potency (7G8) | Potency (AA1029)

CCN1CC(CCN2CCOCC2)C(c2ccccc2)(c2ccccc2)C1=O (stereo unspecified)
inactive: Potency [1] | Potency [2] | activity, negative = inhibition [3, 5] 10.7% | activity, negative = inhibition [3, 6] -5.11% | Potency (3D7)

CCCCCCCCCCCCCCCCCCO
inactive: Potency [1] | Potency [2] | activity, negative = inhibition [3, 5] 2.93% | activity, negative = inhibition [3, 6] 2.31% | Potency (3D7) | Potency (7G8) | Potency (AA1029)

CCCCC1(COC(=O)CCC(=O)O)C(=O)N(c2ccccc2)N(c2ccccc2)C1=O
inactive: Potency [1] | Potency [2] | activity, negative = inhibition ([3]; at 12.8 µM (top of the series), parasite line A) 7.36% | activity, negative = inhibition ([3]; at 12.8 µM (top of the series), parasite line B) 2.05% | Potency (3D7) | Potency (7G8) | Potency (AA1029)
